Experimental findings from PubChem BioAssay (EPA / NIEHS) are described below.

As usually defined, the AC50 is the concentration giving half of the maximal activity seen.

A short description of assay [1]: BSK_3C_TissueFactor: BioMAP Diversity Plus: 3C Assay for Tissue Factor Biomarker Activity (AID 2282997). The conditions noted are these: BioMAP 3C HUVEC, tissue factor biomarker readout; actives raise or lower the signal. The procedure, abridged: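 In this endothelial system, HUVEC are treated for 24 h and Tissue Factor is assessed by ELISA, normalised to DMSO.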

Assay [2] is described as follows: BSK_3C_uPAR: BioMAP Diversity Plus: 3C Assay for Urokinase-type plasminogen activator receptor (uPAR) Biomarker Activity (AID 2282998). The following applies: BioMAP 3C HUVEC, uPAR biomarker ELISA; actives raise or lower the signal. The procedure, abridged: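 Cell-surface uPAR on HUVEC (3C system) read by ELISA at 24 h post-treatment, with DMSO as baseline and fitting in both directions. Parallel cultures stained with SRB to flag overt cytotoxicity.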

The nature of assay [3]: BSK_3C_VCAM1: BioMAP Diversity Plus: 3C Assay for Vascular cell adhesion molecule 1 (VCAM1) Biomarker Activity (AID 2282999). The conditions noted are these: BioMAP 3C HUVEC, VCAM1 ELISA, cytokine-stimulated; actives raise or lower the signal. Summed up: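 Activity fitted in both directions relative to DMSO, with ELISA measurement of the surface marker on primary HUVEC (3C) at 24 h post-treatment; parallel SRB staining (0.1% SRB, TCA-fixed, 560 nm) flagged overt cytotoxicity.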
(In general: An ELISA detects its analyte on a solid surface through an enzyme-linked reagent.)

Assay [4] can be described thus: BSK_4H_Eotaxin3: BioMAP Diversity Plus: 4H Assay for Eotaxin 3 Biomarker Activity (AID 2283000).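 Note: CCL26 protein level quantified by ELISA in parallel with SRB cytotoxicity check.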 The following applies: primary human endothelial cells (HUVEC); actives raise or lower the signal. The procedure, abridged: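 ELISA quantitation of CCL26 (Eotaxin-3) protein from chemically dosed human vascular endothelial cells at 24 h; increases and decreases both scored relative to DMSO-treated baseline.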

Read-out in assay [5]: Intercellular Adhesion Molecule 1 (ICAM1), ICAM1 (gene 3383)
Briefly: BSK_3C_ICAM1: BioMAP Diversity Plus: 3C Assay for Intercellular Adhesion Molecule 1 (ICAM1) Biomarker Activity (AID 2283003). The conditions noted are these: primary human endothelial cells (HUVEC); actives raise or lower the signal. The procedure, abridged:
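ELISA readout of ICAM1 in human umbilical vein endothelial cells in the 3C system, taken 24 h post-dose. Gain or loss of signal versus DMSO was fitted in both directions, with SRB total-protein staining run in parallel.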

Assay [6] in a line: BSK_3C_Proliferation: Cell Proliferation Assessment in the BioMAP Diversity Plus: 3C Assay (AID 2283006). The conditions noted are these: primary human endothelial cells (HUVEC). The procedure, abridged: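 Proliferation as total protein: sulforhodamine B (0.1%) stain of TCA-fixed subconfluent human umbilical vein endothelial cells, absorbance 560 nm, 48 h after dosing. Activity fitted in both directions against DMSO baseline.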

Read-out in assay [7]: E-selectin (Homo sapiens) (UniProt P16581)
The assay can be described thus: BSK_3C_Eselectin: BioMAP Diversity Plus: 3C Assay for Eselectin Biomarker Activity (AID 2283015).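 For outcome: cell surface E-selectin protein quantified by ELISA 24 h after dosing.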 The conditions noted are these: primary human endothelial cells (HUVEC); actives raise or lower the signal. Summed up: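 Endpoint derived by bidirectional fitting against DMSO vehicle; signal is ELISA-detected E-selectin from primary HUVEC at 24 h post-dosing, with parallel SRB staining (0.1% SRB, 560 nm) flagging cytotoxicity.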

Read-out in assay [8]: Interleukin-1 alpha (IL1a), IL1A (gene 3552)
The assay can be described thus: BSK_BE3C_IL1a: BioMAP Diversity Plus: BE3C Assay for Interleukin-1 alpha (IL1a) Biomarker Activity (AID 2283016). The conditions noted are these: primary human bronchial epithelial cells; actives raise or lower the signal. The procedure, abridged: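 IL-1a measured by ELISA after 24 h treatment of human primary bronchial epithelial cells, with gain or loss of signal fitted versus DMSO. Parallel cultures stained with SRB gauge overt cytotoxicity.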

Read-out in assay [9]: Monocyte Chemoattractant Protein-1 (MCP1), CCL2 (gene 6347)
Briefly: BSK_3C_MCP1: BioMAP Diversity Plus: 3C Assay for Monocyte Chemoattractant Protein-1 (MCP1) Biomarker Activity (AID 2283017). The conditions noted are these: primary human endothelial cells (HUVEC); actives raise or lower the signal. Summed up:
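Using human vascular primary endothelium, researchers measured MCP-1 by ELISA 24 h after treatment, with DMSO serving as negative control for bidirectional fitting.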

Read-out in assay [10]: Monocyte Chemoattractant Protein-1 (MCP1), CCL2 (gene 6347)
The assay can be described thus: BSK_4H_MCP1: BioMAP Diversity Plus: 4H Assay for Monocyte Chemoattractant Protein-1 (MCP1) Biomarker Activity (AID 2283018). The conditions noted are these: primary human endothelial cells (HUVEC); actives raise or lower the signal. The procedure, abridged: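 ELISA of MCP-1 (CCL2) 24 h after chemical dosing of HUVEC in the BioMAP 4H system. Gain or loss versus DMSO fitted; parallel SRB staining (560 nm) tracked overt cytotoxicity.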

Read-out in assay [11]: Interleukin-8 (IL8), CXCL8 (gene 3576)
The assay can be described thus: BSK_3C_IL8: BioMAP Diversity Plus: 3C Assay for Interleukin-8 (IL8) Biomarker Activity (AID 2283020). The following applies: primary human endothelial cells (HUVEC); actives raise or lower the signal. Summed up: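 IL-8 was measured by ELISA in HUVEC cultures 24 h after chemical dosing, with gain or loss of signal fitted relative to DMSO. Parallel SRB total-protein staining tracked overt cytotoxicity.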

Read-out in assay [12]: Monokine induced gamma interferon (MIG), CXCL9 (gene 4283)
The assay can be described thus: BSK_3C_MIG: BioMAP Diversity Plus: 3C Assay for Monokine induced gamma interferon (MIG) Biomarker Activity (AID 2283021). The following applies: primary human endothelial cells (HUVEC); actives raise or lower the signal. Summed up: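 ELISA measurement of MIG in human umbilical vein endothelial cells 24 h after treatment. Cytotoxicity tracked by SRB staining in parallel cultures; gain or loss of signal fitted relative to DMSO.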

The nature of assay [13]: BSK_3C_SRB: Viability Assessment in the BioMAP Diversity Plus: 3C Assay (AID 2283023).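 Note: cells read 24 h after compound dosing; fitted both ways against DMSO so a hit may be signal rise or drop.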 The conditions noted are these: primary human endothelial cells (HUVEC). Summed up:
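Overt cytotoxicity is gauged in parallel confluent HUVEC cultures by SRB total-protein staining at the time of biomarker measurement, 24 h after dosing. Gain or loss of signal is fitted versus DMSO.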

Read-out in assay [14]: Matrix Metallopeptidase 1 (MMP1), MMP1 (gene 4312)
The assay can be described thus: BSK_hDFCGF_MMP1: BioMAP Diversity Plus: hDFCGF Assay for Matrix Metallopeptidase 1 (MMP1) Biomarker Activity (AID 2283064). The conditions noted are these: primary human foreskin fibroblasts; actives raise or lower the signal. The procedure, abridged:
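MMP1 levels quantified by ELISA 24 h after dosing human dermal fibroblast cultures, with parallel SRB total-protein staining for overt cytotoxicity. Data fitted in both directions against DMSO baseline.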

Read-out in assay [15]: E-selectin (Homo sapiens) (UniProt P16581)
The assay can be described thus: BSK_SAg_Eselectin: BioMAP Diversity Plus: SAg Assay for Eselectin Biomarker Activity (AID 2283091). The following applies: primary human HUVEC with PBMC; actives raise or lower the signal. Summed up:
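Endpoint values derive from bidirectional fitting relative to DMSO, using ELISA-measured E-selectin in a human vascular co-culture (umbilical vein endothelium plus PBMC) sampled 24 h after dosing.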

The nature of assay [16]: BSK_SAg_PBMCCytotoxicity: PBMC Cytotoxicity Assessment in the BioMAP Diversity Plus: SAg Assay (AID 2283093).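 Note: PBMC viability measured as Alamar Blue reduction fluorescence at 546/580 nm; fitted both ways against DMSO so a hit may be loss or gain of signal.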 The following applies: primary human HUVEC with PBMC. Summed up:
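Alamar Blue reduction (6 h, ex/em 546/580 nm) read after 90 h culture of PBMC pre-dosed 1 h then stimulated with SEB plus TSST-1, 20 ng/mL each. Gain or loss of signal fitted relative to DMSO.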

Read-out in assay [17]: Interleukin-8 (IL8), CXCL8 (gene 3576)
The assay can be described thus: BSK_SAg_IL8: BioMAP Diversity Plus: SAg Assay for Interleukin-8 (IL8) Biomarker Activity (AID 2283094). The following applies: primary human HUVEC with PBMC; actives raise or lower the signal. The procedure, abridged: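 ELISA readout of IL-8 from a superantigen-activated endothelial/PBMC primary human co-culture, taken 24 h post-dosing and fitted in both directions against DMSO; parallel SRB total-protein staining flags overt cytotoxicity.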

For assay [18], the target named is Peroxisome proliferator-activated receptor gamma (Homo sapiens) (UniProt P37231). Briefly: OT_PPARg_PPARgSRC1_0480: Odyssey Thera (OT) 8-hour Protein-Complementation Assay for Peroxisome Proliferator-activated Receptor Gamma / SRC-1 Co-activator (AID 2283387; active = hit-call score of the fitted dose curve at least 0.9, where 1 is the maximum;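 note: nuclear to cytoplasmic split Venus YFP fluorescence ratio reporting PPARg SRC-1 interaction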). Summed up:
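Read-out: 488 nm N/C fluorescence ratio from complemented Venus YFP fragments, ≥350 cells per image, gain-of-signal fitted against DMSO baseline. Fusions of PPARg/SRC-1 with IFP1/IFP2 expressed transiently in HEK293T; compounds applied 8 h.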

Assay [19] shares this target. Briefly: OT_PPARg_PPARgSRC1_1440: Odyssey Thera (OT) 24-hour Protein-Complementation Assay for Peroxisome Proliferator-activated Receptor Gamma/ SRC-1 Co-activator (AID 2283388; active = hit-call score of the fitted dose curve at least 0.9, where 1 is the maximum;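 note: nuclear to cytoplasmic ratio of reconstituted Venus YFP fluorescence in fixed imaged cells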). Summed up:
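Cells carrying the PPARg/SRC-1 fragment-complementation reporter receive compound for 24 hours, are fixed and counterstained with Draq5, then imaged. Increased nuclear relative to cytoplasmic YFP fluorescence above DMSO baseline indicates binding activity.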

The target in assay [20] is human Retinoic Acid Receptor beta (RARb), RARB (gene 5915) (UniProt P10826). Briefly: ATG_RARb_TRANS: Attagene TRANS-FACTORIAL HepG2 Assay for human Retinoic Acid Receptor beta (AID 2283004; active = hit-call score of the fitted dose curve at least 0.9, where 1 is the maximum). Summed up:
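Fluorescent capillary-electrophoresis detection of GAL4-UAS reporter mRNA defines the endpoint, with induction over DMSO-treated wells scored as activity. Transiently transfected human hepatoma HepG2 cells expressing exogenous NR–Gal4 proteins are exposed to test chemicals for 24 h.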

Records with an inconclusive call do not appear. Activity calls are given as the source filed them. Rule for the calls, unless noted: active = hit-call score of the fitted dose curve at least 0.9, where 1 is the maximum; inactive = score below 0.9.

Sequence of human Retinoic Acid Receptor beta (RARb), RARB (gene 5915) (P10826 whole entry, looked up, the tested form may be a part): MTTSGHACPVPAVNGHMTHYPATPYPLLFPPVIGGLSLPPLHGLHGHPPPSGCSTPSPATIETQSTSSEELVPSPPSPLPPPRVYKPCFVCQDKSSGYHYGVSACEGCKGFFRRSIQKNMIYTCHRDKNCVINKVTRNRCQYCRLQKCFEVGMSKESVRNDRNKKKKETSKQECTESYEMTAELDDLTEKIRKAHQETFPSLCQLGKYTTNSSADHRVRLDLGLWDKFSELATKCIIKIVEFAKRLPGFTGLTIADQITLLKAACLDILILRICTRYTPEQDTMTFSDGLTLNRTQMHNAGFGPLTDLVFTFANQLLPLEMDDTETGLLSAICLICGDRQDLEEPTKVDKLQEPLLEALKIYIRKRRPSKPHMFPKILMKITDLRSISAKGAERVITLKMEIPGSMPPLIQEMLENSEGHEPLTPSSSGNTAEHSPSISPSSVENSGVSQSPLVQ
Sequence of E-selectin (Homo sapiens) (P16581 whole entry, looked up): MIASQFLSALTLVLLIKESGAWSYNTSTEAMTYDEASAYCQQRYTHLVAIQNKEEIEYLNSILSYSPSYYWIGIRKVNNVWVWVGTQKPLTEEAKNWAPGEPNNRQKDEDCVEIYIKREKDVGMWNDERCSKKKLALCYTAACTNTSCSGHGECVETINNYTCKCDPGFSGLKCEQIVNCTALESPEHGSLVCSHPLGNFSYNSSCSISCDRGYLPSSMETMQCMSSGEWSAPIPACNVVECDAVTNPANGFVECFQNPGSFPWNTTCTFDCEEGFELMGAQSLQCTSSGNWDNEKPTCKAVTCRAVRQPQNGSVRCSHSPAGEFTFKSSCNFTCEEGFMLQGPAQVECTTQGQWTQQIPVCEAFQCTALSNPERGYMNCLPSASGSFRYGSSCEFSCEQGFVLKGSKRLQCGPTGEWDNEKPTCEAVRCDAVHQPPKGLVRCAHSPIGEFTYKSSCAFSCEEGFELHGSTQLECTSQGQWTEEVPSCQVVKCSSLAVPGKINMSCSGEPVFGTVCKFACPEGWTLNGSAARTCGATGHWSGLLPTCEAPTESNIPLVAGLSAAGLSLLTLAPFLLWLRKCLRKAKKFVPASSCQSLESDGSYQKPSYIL
Sequence of Peroxisome proliferator-activated receptor gamma (Homo sapiens) (P37231 whole entry, looked up, the tested form may be a part): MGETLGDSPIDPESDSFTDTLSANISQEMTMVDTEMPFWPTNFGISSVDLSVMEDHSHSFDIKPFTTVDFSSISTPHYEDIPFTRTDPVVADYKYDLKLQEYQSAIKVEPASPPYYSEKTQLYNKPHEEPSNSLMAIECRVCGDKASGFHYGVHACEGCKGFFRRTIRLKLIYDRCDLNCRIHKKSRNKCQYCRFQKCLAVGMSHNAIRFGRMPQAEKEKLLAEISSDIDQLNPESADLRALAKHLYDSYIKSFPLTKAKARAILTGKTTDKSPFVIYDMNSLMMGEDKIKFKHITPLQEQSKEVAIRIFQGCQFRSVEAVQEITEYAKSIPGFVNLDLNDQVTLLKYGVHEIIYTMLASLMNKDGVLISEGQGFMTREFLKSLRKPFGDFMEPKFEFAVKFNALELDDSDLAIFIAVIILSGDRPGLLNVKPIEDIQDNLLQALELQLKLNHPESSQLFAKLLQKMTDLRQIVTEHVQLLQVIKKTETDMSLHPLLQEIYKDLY

As for `Cc1cccnc1`, the result in assay [1], in assay [2], in assay [3], in [4], in assay [5] and in [6] was inactive. The result in [7], in assay [8], in [9], in [10], in [11] and in assay [12] was inactive. Also, the outcome in assay [13], in assay [14], in assay [15], in assay [16], in [17] and in [18] was inactive. Also, the molecule was called inactive in assay [19].
As to `Cc1cc(C)c(S(=O)(=O)O)cc1N=Nc1cc(S(=O)(=O)O)c2ccccc2c1O`, the molecule was called inactive in assay [18] and in [19].
Turning to `F[B-](F)(F)F`, the outcome in assay [18] and in [19] was inactive.
Consider `O=C(O)c1ccccc1C(=O)O`, for which the outcome in assay [20] was inactive.
Take `C[Si](C)(C)O[Si](C)(C)O[Si](C)(C)C`: the result in [18] and in assay [19] was inactive.
For `CCCCCC1CCCC(=O)O1` (configuration not stated), in [20], the molecule was called inactive.
For `CCCCOC(=O)COc1ccc(Cl)cc1Cl`, the molecule was called inactive in assay [18] and in assay [19].
In the case of `CCCCCCC(O)CCCCCCCCCCC(=O)OC` (configuration not stated), the outcome in assay [1], in assay [2], in assay [3], in [4], in [5] and in assay [20] was inactive. Besides, the outcome in assay [6], in assay [7], in assay [8], in [9], in assay [11] and in assay [12] was inactive. In addition, the outcome in [13], in assay [14], in [15], in assay [16] and in [17] was inactive. The AC50 in [10] was 8.39 µM (active).
As for `[O-][n+]1ccc(Cl)cc1`, in assay [20], the molecule was classed as inactive.
Consider `CC=CC(=O)O`, for which, in assay [20], the molecule was called inactive.
As for `COC(=O)/C=C\C(=O)OC`, the result in assay [1], in assay [2], in [3], in [4], in [5] and in [6] was inactive. Moreover, the outcome in [8], in assay [9], in [10], in assay [11], in [12] and in assay [13] was inactive. In addition, the result in assay [14], in assay [16] and in assay [17] was inactive. Besides, the AC50 in assay [7] was 13.6 µM (active); in assay [15] it was 9.12 µM (active).
For the molecule `Cc1cc(O)cc(C)c1Cl`, the result in assay [18] and in assay [19] was inactive.
Regarding `O=C(Oc1ccccc1)c1ccccc1`, the call in assay [20], in assay [18] and in assay [19] was inactive.
`CO[Si](CCCNCCN)(OC)OC`: the molecule was classed as inactive in assay [20], in assay [18] and in assay [19].
Regarding `CCC(C)=NO`, the outcome in assay [1], in assay [2], in assay [3], in assay [4], in assay [5] and in assay [20] was inactive. The result in assay [6], in assay [7], in assay [8], in assay [9], in [10] and in assay [11] was inactive. Moreover, the outcome in [12], in assay [13], in assay [14], in [15], in assay [16] and in [17] was inactive.
